Screening data: PubChem, National Center for Advancing Translational Sciences (NCATS)
An excerpt weighted towards active compounds, which were near 9.9% of everything screened.
MCF10A rereplic: inducers of DNA re-replication in MCF 10A breast cells | MCF 10A DNA re-replication, Hoechst nuclear intensity, 48 h | 2.9% of 350,000 active | Potency, µM (titrated, usually from 46.1 µM), for the others: top-dose activity, positive = re-replication, most hits filed as activators; note: potency is the fitted concentration of half-maximal effect; % of control where 0% means no effect; nearly all actives have a fitted effect of over 50% in size
KB-3-1 cytotox: kills parental KB-3-1 adenocarcinoma cells; 1.4% of 400,000 active; AID 1347075; KB-3-1 viability, CellTiter-Glo ATP luminescence, 72 h; Potency, µM (top dose mostly 46.1 µM), usual class: cytotoxic; note: potency is the fitted concentration of half-maximal effect; % is set by controls: 0 for no effect and ±100 for the full control effect; nearly all actives have a fitted effect of over 60% in size
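Screening of KB-3-1 cells (DMEM, 10% FBS, phenol-red free) ran from lowest to highest compound concentration; after 72 h at 37 °C viability was read luminescently and curves fitted.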
IL1B secr inh: inhibitors of inflammasome signaling (IL-1 beta secretion); THP-1 LPS/ATP IL-1B secretion, AlphaLISA, 16 h; active compounds read low; activity change, % at 57.5 µM; 4.7% of 360,000 active; in the data active = activity change below about -50%; inconclusive = mostly about -30% to -49%; note: % is set by controls: 0 for no effect and ±100 for the full control effect
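Secreted IL-1B measured by AlphaLISA bead assay after 16 h compound exposure of THP-1 cells; compounds (final up to 57.5 uM) added 1 h before LPS (250 ng/mL) and ATP (1.25 mM) stimulation; lower signal means less secretion.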
SW480 rerep: inducers of DNA re-replication in SW480 colon cancer cells. SW480 DNA re-replication, Hoechst DNA content imaging, 48 h. Potency, µM (highest dose often 46.1 µM), for inactives: at the highest dose re-replication activation, usual class: activators. 1.8% of 340,000 active. AID 624297; note: potency is the fitted concentration of half-maximal effect; % of control where 0% means no effect; nearly all actives have a fitted effect of over 55% in size
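Compounds, transferred as 23 nL by pin tool, were incubated with cells for 48 hr; DNA content per nucleus was then quantified by Hoechst staining and fluorescence plate imaging.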
KB-V1 MDR tox: kills drug-selected multidrug resistant KB-V1 cells. AID 1347076. Potency, µM (top dose mostly 46.1 µM), hits mostly cytotoxic. KB-V1 MDR cells viability, CellTiter-Glo, 72 h. 3.4% of 400,000 active; note: potency is the fitted concentration of half-maximal effect; % is set by controls: 0 for no effect and ±100 for the full control effect; nearly all actives have a fitted effect of over 60% in size
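qHTS viability screen in drug-selected KB-V1 MDR cells: 72 h compound treatment at 37 degrees C, ATP luminescence end point.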
* hit, by the source's call; i = inactive; ? = inconclusive; . = no result shown; [ ] = dose if it differs, or a comment. Unless noted, calls come from the whole dose curve; as a rule, active = well fitted curve in the direction sought with a large enough effect; inconclusive = small, poorly fitted or top-dose-only effect, or another doubt; inactive = no such curve, though single readings can be large; an effect the other way counts as inactive or inconclusive.

SMILES | MCF10A rereplic | KB-3-1 cytotox | IL1B secr inh | SW480 rerep | KB-V1 MDR tox
CCOC(=O)C1(CCOC)CCN(C(=O)c2ccc(CSC)o2)CC1 | -2% | i | -4 | -16% | i
Cc1ccc(S(=O)(=O)C2(C(=O)N3CCCCCC3)CC2)cc1 | -1% | i | -8 | 0% | 23µM*
C(=C\c1nc2ccccc2[nH]1)/c1ccccc1 | 5.2µM* | 18µM* | -9 | 15µM* | i
O=C(NCc1nnc2c(C(F)(F)F)cc(Cl)cn12)c1cccs1 | 0% | i | 1 | -3% | i
O=C(Nc1ccccn1)c1ccco1 | 1% | i | 8 | 1% | i
O=C(Nc1ccccc1F)c1oc2ccccc2c1NC(=O)c1c(F)cccc1F | . | i | . | . | i
CCCCCCSc1ccc([C@H]2N[C@@](C)(C(=O)OC)[C@H]3C(=O)N(CC)C(=O)[C@@H]23)cc1 | 12% | ? | -26 | 6% | i
CC1CCCCN1C(=O)CSc1nc(C2CC2)nc2ccccc12 (stereo unspecified) | ? | i | -77* | ? | i
CN(C)Cc1c(O)ccc2c(-c3ccccc3)cc(=O)oc12 | -21% | i | -7 | -8% | i
COc1ccccc1NC(=O)CSc1c2c(nc3ccccc13)CCC2 | 2% | i | ? | -6% | ?
Cc1cc(C)n2nc(C(=O)OCCOc3cccc(Br)c3)nc2n1 | -1% | i | -6 | 1% | i
COc1cc(C(=O)Nc2ccc3oc(-c4cccnc4)nc3c2)cc(OC)c1OC | ? | i | -3 | -19% | 15µM*
Cc1ccc(-n2[nH]c(C)c(/C=N/NC(=O)c3ccc(O)cc3O)c2=O)cc1 | 2% | i | 220 | 8.2µM* | i
Cc1sc(NC(=O)c2ccco2)c(C(c2cccnc2)N2CCCC2)c1C (stereo unspecified) | 21µM* | i | -29 | ? | i
C=CCn1c(CSCc2ccccc2)nnc1SCC(=O)N1CCN(c2ccccc2)CC1 | -43% | i | 0 | -79% | 10µM*
Cn1cnc([N+](=O)[O-])c1S(=O)(=O)Nc1ccccc1 | ? | ? | -97* | ? | ?
O=C(Cc1ccc(Br)cc1)NC1CCN(Cc2ccccc2)CC1 | ? | ? | ? | 4% | 18µM*
CC(C)n1c2ccccc2c2cc([N+](=O)[O-])ccc21 | ? | i | -6 | -2% | ?
COc1ccc(CC(N)c2csc(NC(=O)Nc3ccccc3C(C)(C)C)n2)cc1 (stereo unspecified) | . | i | -52* | . | i
COc1ccc(N/C=C(\C=C\C#N)S(=O)(=O)c2ccccc2)cc1 | 3.7µM* | i | -2 | ? | i
Cn1c(-c2c(N)n(CCCc3ccccc3)c3nc4ccccc4nc23)nc2ccccc21 | ? | ? | ? | 16µM* | 9.2µM*
Cc1ccc([C@H]2C[C@H](n3cc(-c4ccc(F)cc4)nn3)[C@@H](O)CN2C(=O)c2cccs2)cc1 | . | i | -51* | . | i
COc1ccc(Br)cc1Cn1nnc(C(=O)Nc2ccc(C)cc2C)c1N | . | ? | . | . | i
CC1(C)CC(=O)C2=C(C1)Nc1cc3c(cc1C2c1ccc(F)cc1)OCO3 (stereo unspecified) | ? | i | 0 | -15% | i
c1cc[n+](CCCC[n+]2ccccc2)cc1 | ? | i | 11 | 4% | i
SMILES | MCF10A rereplic | KB-3-1 cytotox | IL1B secr inh | SW480 rerep | KB-V1 MDR tox
O=C(CN1C(=O)C2(SCC(=O)N2c2cccc(Cl)c2)c2ccccc21)NCCc1ccccc1 (stereo unspecified) | . | 15µM* | . | . | i
Brc1cccc(-c2nnc(SCc3nc4ccccc4[nH]3)o2)c1 | 10% | i | -56* | -6% | i
Cc1ccc(C(=O)NNC(=O)COc2ccc(Cl)cc2C)o1 | -2% | i | -54* | 2% | i
CCN1CCN(c2ccc(S(=O)(=O)N3CCCCC3)cc2NC(=O)/C=C/c2ccc(F)cc2)CC1 | 23% | i | ? | ? | i
Cc1ccc(-n2nc(C)c(NC(=O)CCl)c2C)cc1C | 12% | 9.2µM* | -104* | ? | 16µM*
COc1ccc(OC)c(NC(=O)c2cccc(NC(=O)c3ccco3)c2)c1 | . | i | -15 | . | i
Nc1nc(Sc2c([N+](=O)[O-])cc(C(F)(F)F)cc2[N+](=O)[O-])n[nH]1 | ? | i | -100* | ? | i
COc1cccc(-n2cnc3scc(-c4cccs4)c3c2=O)c1 | 8% | i | -64* | -3% | ?
CCC(CC)C(=O)N(CCc1ccc(OC)cc1)Cc1nc2ccccc2c(=O)[nH]1 | 23µM* | i | -54* | 21µM* | ?
NC(=O)C1CCN(C(=O)/C(=C/c2ccccc2)NC(=O)c2ccccc2)CC1 | 7% | i | 0 | -9% | ?
O=C(c1ccccc1)c1ccc(OCC(O)CNCc2ccc(Cl)cc2)cc1 (stereo unspecified) | ? | i | -60* | -4% | i
CC(NC(=O)c1noc2c1CCCC2)c1ccccc1 (stereo unspecified) | -4% | i | 0 | 17% | 16µM*
COc1ccc2c(c1OC)C(=O)NC(C)=C(C(=O)OC(C)(C)C)C2O (stereo unspecified) | -11% | i | -63* | -1% | i
CSc1ncc(C(=O)NCc2ccc(Cl)cc2)c(C(F)(F)F)n1 | . | i | . | . | i
CCOC(=O)C1CCCN(C(=O)c2ccc3c(=O)n(CCOC)c(=S)[nH]c3c2)C1 (stereo unspecified) | ? | i | 0 | 0% | 23µM*
COc1cccc(NC(=O)C2CCN(c3nnc(C)c4c(C)n(-c5ccccc5)nc34)CC2)c1 | . | i | . | . | i
CC1(C(=O)NCc2cccc3ccccc23)CCN1C(=O)C1(c2ccccc2)CCCC1 (stereo unspecified) | . | i | -52* | . | ?
CCN(Cc1ccccc1)C1CCN(Cc2ccc(SC)cc2)CC1 | ? | i | -72* | 0% | ?
Cc1cccc(C)c1OC(=O)CCN1C(=O)C2C3C=CC(C4CC34)C2C1=O (stereo unspecified) | 7% | i | 19 | 0% | i
Cc1ccc([C@@H]2CC(=O)[C@@H]3CN(S(=O)(=O)c4ccc(C)cc4)[C@H](c4ccc(Cl)cc4)C[C@@H]3N2S(=O)(=O)c2ccc(C)cc2)cc1 | . | i | 25 | . | ?
CCCCOC(=O)c1ccc(NC(=O)c2cnc3ccc(C)cn3c2=O)cc1 | . | i | . | . | ?
N#C/C(=C/c1ccco1)C(N)=S | 0% | i | 2 | 6% | i
CCCCOc1ccc(C(O)(CCC)CCN2CCOCC2)cc1 (stereo unspecified) | ? | 23µM* | 0 | ? | 10µM*
O=C(Nc1cccc(S(=O)(=O)N2CCCC2)c1)c1ccc2c(=O)n3c(nc2c1)CCCCC3 | 17% | ? | -62* | 0% | ?
O=C(c1cc(COc2c(F)cccc2F)on1)N1CCC(c2ccncc2)CC1 | ? | 23µM* | ? | -5% | ?
